Records with an inconclusive call do not appear. Active and inactive are the calls of the source. Unless noted, calls follow the shape of the dose curve; as a rule, active = well fitted curve in the direction sought with a large enough effect in the repeat runs; inconclusive = weak or mixed curves; inactive = no such curve, though single readings can be large; an effect the other way counts as inactive or inconclusive.
Experiments:
[1] = qHTS assay to identify small molecule agonists of H2AX (AID 1224845; active = well fitted activation curve with a large enough effect in the signal ratio in the repeat runs, not every such curve was filed as active; the % refers to the signal ratio)
Procedure, shortened: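 Wild-type CHO-K1 cells, plated overnight, exposed 3hr at 37C to 15 concentrations (0.76% DMSO final). Lysed, then HTRF anti-pH2AX (S139) cryptate and anti-H2AX-d2 antibodies, 24 hr room temperature; 665/620 nm emission read.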

[2] = qHTS assay to identify small molecule agonists of the hypoxia (HIF-1) signaling pathway (AID 1224846; active = well fitted activation curve with a large enough effect in the signal ratio in the repeat runs, not every such curve was filed as active; the % refers to the signal ratio)
Procedure, shortened: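 Beta-lactamase FRET read-out (CCF4-AM substrate) from ME-180 cells carrying an HRE-driven bla reporter, after 17 hrs compound exposure at 37C/5% CO2. Cells were seeded at 2,000 per well in 0.5% dialyzed FBS medium and preincubated 5 hrs.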

[3] = qHTS assay to identify small molecule antagonists of the estrogen related receptor (ERR) signaling pathway from Tox21 library (AID 1224848); also: nearly all actives have a fitted effect of over 50% in size
Procedure, shortened: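 Compounds dissolved in DMSO are pin-transferred onto ERR reporter cells (2,000 per well) that have settled for 6 h at 37 C. Plates then incubate 18 h at 37 C before ONE-Glo luciferase reagent and a luminescence read 30 min later.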

[4] = qHTS assay to identify small molecule agonists of the estrogen related receptor (ERR) signaling pathway from Tox21 library (AID 1224849; calls by dose curve; also: nearly all actives have a fitted effect of over 15% in size); details: ERR reporter cell line, ONE-Glo luciferase, 18 h; at 92.4 µM (top of the series) unless noted
Procedure, shortened: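 Luminescence readout (ONE-Glo, 30 min RT) after 18 h compound exposure at 37 C of NTP-supplied ERR reporter cells; cells were plated 6 h before compound addition by pin tool.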

[5] = qHTS RealTime-Glo MT Cell Viability Assay in HepG2 cells - 24 hour (AID 1224867); also: nearly all actives have a fitted effect of over 50% in size
Procedure, shortened: (§1)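 Tox21 10K library screened in qHTS format on HepG2 cells carrying RealTime-Glo reagents. Compounds were added after a 5 h preincubation, and the luminescent signal from continuous culture was measured repeatedly during 40 h treatment.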

[6] = qHTS RealTime-Glo MT Cell Viability Assay in HEK293 cells - 32 hour (AID 1224868); also: nearly all actives have a fitted effect of over 50% in size; also: potency is read from the fitted curve at half-maximal effect
Procedure, shortened: (§2)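 Luminescence generated by NanoLuc from substrate produced by living HEK293 cells served as the viability signal. Each value reflects the reading at its stated time point during continuous 40 h compound exposure at 37 C.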

[7] = A CellTox Green Cytotoxicity Assay to monitor cytotoxicity in HEK293 cells - 0 hour (AID 1224869); also: nearly all actives have a fitted effect of over 50% in size
Procedure, shortened: (§3)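 Read-out: fluorescence of a cell-impermeant cyanine dye staining DNA of dead cells, proportional to cytotoxicity. HEK293, 600 cells/well with reagent, compound (23 nL DMSO) added after 5 h; reads at 0, 8, 16, 24, 32, 40 h.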

[8] = qHTS RealTime-Glo MT Cell Viability Assay in HepG2 cells - 40 hour (AID 1224870); also: nearly all actives have a fitted effect of over 50% in size
Procedure, shortened: (§4)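 HepG2 cells (600/well) mixed with RealTime-Glo MT reagent, settled 5 h at 37 C/5% CO2 before compound addition. Nonlytic NanoLuc luminescence from viable-cell prosubstrate reduction read repeatedly during 40 h treatment at 37 C.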

[9] = A CellTox Green Cytotoxicity Assay to monitor cytotoxicity in HEK293 cells - 40 hour (AID 1224871); also: nearly all actives have a fitted effect of over 45% in size; also: potency is read from the fitted curve at half-maximal effect
Procedure, shortened: as §3

[10] = qHTS RealTime-Glo MT Cell Viability Assay in HepG2 cells - 8 hour (AID 1224873); also: nearly all actives have a fitted effect of over 55% in size
Procedure, shortened: as §4

[11] = qHTS RealTime-Glo MT Cell Viability Assay in HEK293 cells - 40 hour (AID 1224874); details: RealTime-Glo luminescence; max response: stronger effect = lower value; also: nearly all actives have a fitted effect of over 50% in size; also: potency is read from the fitted curve at half-maximal effect
Procedure, shortened: (§5)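 Luminescence readout at each listed time point; HEK293, 600 cells/well, RealTime-Glo MT reagent added with cells; compounds pinned (23 nL in DMSO) after 5 h at 37 C; continuous culture at 37 C.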

[12] = A CellTox Green Cytotoxicity Assay to monitor cytotoxicity in HEK293 cells - 24 hour (AID 1224875); also: nearly all actives have a fitted effect of over 45% in size; also: potency is read from the fitted curve at half-maximal effect
Procedure, shortened: as §3

[13] = qHTS RealTime-Glo MT Cell Viability Assay in HepG2 cells - 32 hour (AID 1224877); also: nearly all actives have a fitted effect of over 55% in size
Procedure, shortened: as §1

[14] = qHTS RealTime-Glo MT Cell Viability Assay in HEK293 cells - 0 hour (AID 1224880); also: top concentration of the series differs between compounds; nearly all actives have a fitted effect of over 45% in size
Procedure, shortened: as §5

[15] = qHTS assay to identify small molecule agonists of H2AX - cell viability counter screen (AID 1224847; calls by dose curve; also: top concentration of the series differs between compounds; nearly all actives have a fitted effect of over 30% in size)
Procedure, shortened: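 CHO-K1 cells plated overnight at 37C, then exposed 3 h at 37C to compounds at 15 concentrations (0.76% DMSO final). Viability by CellTiter-Glo luminescence after 30 min at room temperature.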

[16] = qHTS RealTime-Glo MT Cell Viability Assay in HEK293 cells - 16 hour (AID 1224872); also: nearly all actives have a fitted effect of over 50% in size; also: potency is read from the fitted curve at half-maximal effect
Procedure, shortened: as §2

[17] = A CellTox Green Cytotoxicity Assay to monitor cytotoxicity in HepG2 cells - 16 hour (AID 1224876); also: nearly all actives have a fitted effect of over 45% in size; also: potency is read from the fitted curve at half-maximal effect
Procedure, shortened: (§6)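 HepG2, 600 cells/well premixed w/ CellTox Green; 5 h settle, 37 C/5% CO2; pintool cpd add (DMSO); 37 C, 40 h; fluorescence read at 0, 8, 16, 24, 32, 40 h.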

[18] = A CellTox Green Cytotoxicity Assay to monitor cytotoxicity in HepG2 cells - 24 hour (AID 1224878); also: nearly all actives have a fitted effect of over 45% in size; also: potency is read from the fitted curve at half-maximal effect
Procedure, shortened: as §6

[19] = A CellTox Green Cytotoxicity Assay to monitor cytotoxicity in HepG2 cells - 40 hour (AID 1224879); also: nearly all actives have a fitted effect of over 40% in size; also: potency is read from the fitted curve at half-maximal effect
Procedure, shortened: as §6

[20] = A CellTox Green Cytotoxicity Assay to monitor cytotoxicity in HEK293 cells - 32 hour (AID 1224881); also: nearly all actives have a fitted effect of over 40% in size; also: potency is read from the fitted curve at half-maximal effect
Procedure, shortened: as §3
% is scaled to controls: 0 for no effect and ±100 for the full control effect.

O=C1CCCCCCCCCCCC(=O)OCCO1
active: Potency [9] 54.9 µM
inactive: Potency [1] | Potency [2] | Potency [3] | activity change, positive = activation [4] 1.67% | Potency [5] | Potency [6] | Potency [7] | Potency [8] | Potency [10] | max response [11] -16% | Potency [12] | Potency [13] | Potency [14]

O=P(O)(OCc1ccccc1)OCc1ccccc1
inactive: Potency [1] | Potency [2] | Potency [15] | Potency [6] | Potency [7] | Potency [8] | Potency [9] | Potency [16] | Potency [10] | max response [11] 2.99% | Potency [12] | Potency [17] | Potency [13] | Potency [18] | Potency [19] | Potency [14] | Potency [20]

NCc1ccccc1Sc1ccccc1CO
inactive: Potency [1] | Potency [2] | Potency [15] | Potency [5] | Potency [7] | Potency [8] | Potency [9] | Potency [16] | max response [11] -17% | Potency [12] | Potency [18] | Potency [19] | Potency [20]

COC(=O)c1ccc(I)cc1S(=O)(=O)NC(=O)Nc1nc(C)nc(OC)n1
inactive: Potency [1] | Potency [2] | Potency [15] | Potency [6] | Potency [7] | Potency [8] | Potency [9] | Potency [16] | Potency [10] | max response [11] 0.658% | Potency [12] | Potency [17] | Potency [13] | Potency [18] | Potency [19] | Potency [14] | Potency [20]

O=S(=O)(Oc1ccc(Cl)cc1)c1ccccc1
inactive: Potency [1] | Potency [2] | Potency [3] | activity change, positive = activation [4] -14.7% | Potency [7] | Potency [8] | Potency [9] | Potency [10] | max response [11] -29.4% | Potency [12] | Potency [17] | Potency [13] | Potency [18] | Potency [19] | Potency [20]

C=C1[C@H]2CC[C@@H]3[C@H]2C(C)(C)CCC[C@]13C
inactive: Potency [1] | Potency [2] | Potency [15] | Potency [6] | Potency [7] | Potency [8] | Potency [9] | Potency [16] | Potency [10] | max response [11] -2.59% | Potency [12] | Potency [17] | Potency [13] | Potency [18] | Potency [19] | Potency [14]

OCCN1CCN(CCCN2c3ccccc3C=Cc3ccccc32)CC1
inactive: Potency [1] | Potency [2] | Potency [15] | Potency [7] | Potency [8] | Potency [9] | Potency [16] | Potency [10] | Potency [12] | Potency [17] | Potency [13] | Potency [18] | Potency [19] | Potency [14] | Potency [20]

S=C([S-])NCCNC(=S)[S-].[Mn+2]
inactive: Potency [1] | Potency [2] | Potency [15] | Potency [5] | Potency [7] | Potency [8] | Potency [9] | Potency [10] | Potency [12] | Potency [17] | Potency [13] | Potency [18] | Potency [19] | Potency [20]

CCCCO
inactive: Potency [1] | Potency [2] | Potency [15] | Potency [6] | Potency [7] | Potency [8] | Potency [9] | Potency [16] | Potency [10] | max response [11] 1.62% | Potency [12] | Potency [17] | Potency [13] | Potency [18] | Potency [19] | Potency [14] | Potency [20]

C/C=C/C=C/CO
inactive: Potency [1] | Potency [2] | Potency [15] | Potency [5] | Potency [7] | Potency [8] | Potency [9] | Potency [16] | Potency [10] | Potency [12] | Potency [13] | Potency [18] | Potency [19] | Potency [14] | Potency [20]

Nc1ncn([C@H]2C[C@H](O)[C@@H](CO)O2)c(=O)n1
inactive: Potency [1] | Potency [2] | Potency [15] | Potency [6] | Potency [7] | Potency [8] | Potency [9] | Potency [16] | max response [11] 2.14% | Potency [12] | Potency [17] | Potency [13] | Potency [18] | Potency [19] | Potency [20]

CC(C)=CCC/C(C)=C/CC/C(C)=C/CO
inactive: Potency [1] | Potency [2] | Potency [7] | Potency [8] | Potency [10] | Potency [17] | Potency [13] | Potency [18] | Potency [14]

OC(CN1CCC(Cc2ccc(F)cc2)CC1)c1ccc(Cl)cc1 (centres undefined)
active: Potency [6] 10.7 µM | Potency [9] 21.3 µM | Potency [16] 9.52 µM | Potency [11] 9.52 µM | Potency [18] 21.3 µM | Potency [19] 23.9 µM
inactive: Potency [1] | Potency [2] | Potency [7]

CCCCCCCCCCO[C@@H]1O[C@H](CO)[C@@H](O)[C@H](O)[C@H]1O
inactive: Potency [1] | Potency [2] | Potency [15] | Potency [5] | Potency [7] | Potency [8] | Potency [16] | Potency [10] | Potency [17] | Potency [13] | Potency [18] | Potency [19] | Potency [14]

Cc1cccc(Nc2ccccc2)c1
inactive: Potency [1] | Potency [2] | Potency [5] | Potency [6] | Potency [7] | Potency [8] | max response [11] -10.8% | Potency [13] | Potency [14]
active: Potency [9] 34.7 µM | Potency [12] 38.9 µM | Potency [17] 43.6 µM | Potency [18] 38.9 µM | Potency [19] 38.9 µM | Potency [20] 34.7 µM

CCCCCCCCO[C@@H]1O[C@H](CO)[C@@H](O)[C@H](O)[C@H]1O
inactive: Potency [1] | Potency [2] | Potency [15] | Potency [6] | Potency [7] | Potency [8] | Potency [9] | Potency [10] | max response [11] 4.48% | Potency [12] | Potency [17] | Potency [13] | Potency [18] | Potency [19] | Potency [14] | Potency [20]

c1ccc(CNCCNCc2ccccc2)cc1
inactive: Potency [1] | Potency [2] | Potency [15] | Potency [5] | Potency [7] | Potency [8] | Potency [9] | max response [11] 7.91% | Potency [12] | Potency [17] | Potency [13] | Potency [19] | Potency [14] | Potency [20]
